From publication PMC3218832 come the findings set out here.

Some targets named below: RELARELA (p65 homodimer) (Homo sapiens, UniProt Q04206 1-307); p50p50 homodimer (Homo sapiens, UniProt P19838 7-356); RELB subunit;p50 subunit (Homo sapiens;Homo sapiens, UniProt Q01201;P19838 120-401;7-356).
Assay in all cases: protein binding microarray; high values mean tight binding
Holding throughout (details): dsDNA, one strand shown

The target in another assay is T1, p52p52 homodimer (Homo sapiens, UniProt Q00653 4-332).
T1 sequence: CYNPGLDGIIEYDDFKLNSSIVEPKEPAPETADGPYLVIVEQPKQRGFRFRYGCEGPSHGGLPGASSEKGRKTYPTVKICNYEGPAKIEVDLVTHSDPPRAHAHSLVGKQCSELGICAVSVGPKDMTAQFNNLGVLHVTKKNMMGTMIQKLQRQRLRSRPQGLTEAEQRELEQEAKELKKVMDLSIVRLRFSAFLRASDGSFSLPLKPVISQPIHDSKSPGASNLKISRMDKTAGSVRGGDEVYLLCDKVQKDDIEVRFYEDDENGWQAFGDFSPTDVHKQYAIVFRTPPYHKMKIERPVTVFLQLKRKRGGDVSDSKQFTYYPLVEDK

The target in assay [1] is RELA (p65) subunit of heterodimer;p50 subunit (Homo sapiens;Homo sapiens, UniProt Q04206;P19838 1-307;7-356).
Assay [2] has as its target RELA (p65) subunit of heterodimer;p52 subunit (Homo sapiens;Homo sapiens, UniProt Q04206;Q00653 1-307;4-332).
The target of a further assay is T2, RELB subunit;p52 subunit (Homo sapiens;Homo sapiens, UniProt Q01201;Q00653 120-401;4-332).
T2 sequence 1: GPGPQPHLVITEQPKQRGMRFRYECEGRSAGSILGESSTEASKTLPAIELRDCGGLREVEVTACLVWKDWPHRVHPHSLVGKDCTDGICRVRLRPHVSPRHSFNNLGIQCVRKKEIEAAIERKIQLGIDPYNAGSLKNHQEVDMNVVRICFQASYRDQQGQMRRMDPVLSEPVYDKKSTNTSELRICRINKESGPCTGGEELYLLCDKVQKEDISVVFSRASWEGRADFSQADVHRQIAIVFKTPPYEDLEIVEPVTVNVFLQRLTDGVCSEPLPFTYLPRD
T2 sequence 2: T1 sequence

Assay [3] has as its target C-Rel subunit;p50 subunit (Homo sapiens;Homo sapiens, UniProt Q04864;P19838 1-285;7-356).
For assay [4], the target named is T3, C-Rel subunit;p52 subunit (Homo sapiens;Homo sapiens, UniProt Q04864;Q00653 1-285;4-332).
T3 sequence 1: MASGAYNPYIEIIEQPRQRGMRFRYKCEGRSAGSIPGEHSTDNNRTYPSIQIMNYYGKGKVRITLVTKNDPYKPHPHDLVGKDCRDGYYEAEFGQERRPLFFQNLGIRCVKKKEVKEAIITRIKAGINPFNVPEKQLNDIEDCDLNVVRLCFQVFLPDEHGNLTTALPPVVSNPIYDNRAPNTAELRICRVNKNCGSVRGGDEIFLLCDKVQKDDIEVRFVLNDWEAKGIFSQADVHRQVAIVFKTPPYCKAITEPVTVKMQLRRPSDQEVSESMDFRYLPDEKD
T3 sequence 2: T1 sequence

RELARELA (p65 homodimer), sequence (Q04206 1-307): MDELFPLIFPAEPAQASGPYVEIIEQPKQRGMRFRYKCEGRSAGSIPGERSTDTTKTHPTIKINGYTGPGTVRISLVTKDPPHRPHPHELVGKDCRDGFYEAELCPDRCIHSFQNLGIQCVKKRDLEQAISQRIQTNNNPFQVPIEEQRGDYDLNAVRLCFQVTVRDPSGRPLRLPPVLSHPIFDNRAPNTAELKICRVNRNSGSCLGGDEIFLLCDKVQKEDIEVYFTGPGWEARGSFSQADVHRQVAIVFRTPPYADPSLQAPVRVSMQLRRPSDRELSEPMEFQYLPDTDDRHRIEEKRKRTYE
RELA (p65) subunit of heterodimer;p50 subunit, sequence (Q04206 1-307, chain 1 of 2): as the sequence (Q04206 1-307) above
RELA (p65) subunit of heterodimer;p50 subunit, sequence (P19838 7-356, chain 2 of 2): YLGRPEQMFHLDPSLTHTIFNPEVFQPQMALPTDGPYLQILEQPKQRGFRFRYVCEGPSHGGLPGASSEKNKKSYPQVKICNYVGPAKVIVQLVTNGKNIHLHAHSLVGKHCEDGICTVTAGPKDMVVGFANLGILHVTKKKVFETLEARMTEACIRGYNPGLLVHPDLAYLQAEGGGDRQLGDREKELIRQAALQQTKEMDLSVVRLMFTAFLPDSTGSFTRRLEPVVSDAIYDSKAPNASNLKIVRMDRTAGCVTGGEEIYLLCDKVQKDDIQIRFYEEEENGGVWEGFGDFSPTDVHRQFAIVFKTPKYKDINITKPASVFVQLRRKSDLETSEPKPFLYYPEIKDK
p50p50 homodimer, sequence (P19838 7-356): as the sequence (P19838 7-356, chain 2 of 2) above

GAAATCGCCCC: the binding signal with RELARELA (p65 homodimer) came out at 0.357 z-score; in the assay with p50p50 homodimer it was 0.544 z-score; with p52p52 homodimer it was 0.298 z-score; in assay [1], 0.401 z-score; in [2], 0.557 z-score; with RELB subunit;p50 subunit it was 0.494 z-score. Besides, the binding signal with RELB subunit;p52 subunit was found to be 0.759 z-score; in assay [3] it was 0.842 z-score; in [4], 0.389 z-score.

In the case of GGAAGCTTCCT, the binding signal with RELARELA (p65 homodimer) is 0.818 z-score; with p50p50 homodimer, -1.04 z-score; with p52p52 homodimer it was -0.619 z-score; in assay [1], -0.33 z-score; in [2], -0.759 z-score; with RELB subunit;p50 subunit, -1.01 z-score. Moreover, the figures for the binding signal (with RELB subunit;p52 subunit; in assay [3]; in assay [4]) were -0.836 z-score, -0.977 z-score and -0.614 z-score, respectively.

Regarding CAGGACTTCCT, the binding signal in the assay with RELARELA (p65 homodimer) is -0.0226 z-score; with p50p50 homodimer, -0.664 z-score; in the assay with p52p52 homodimer, -0.608 z-score; in assay [1] it was -0.403 z-score; in [2] it was -0.542 z-score; with RELB subunit;p50 subunit, -0.897 z-score. Moreover, the binding signal in the assay with RELB subunit;p52 subunit was -0.842 z-score; in assay [3] it was -0.448 z-score; in [4], -0.475 z-score.

AAGGACGCCCT: the binding signal with RELARELA (p65 homodimer) is -0.995 z-score; in the assay with p50p50 homodimer, -2.2 z-score; in the assay with p52p52 homodimer, -0.8 z-score; in assay [1], -0.915 z-score; in assay [2] it was -0.945 z-score; in the assay with RELB subunit;p50 subunit it was -1.1 z-score. The binding signal in the assay with RELB subunit;p52 subunit was -0.803 z-score; in [3], -1.23 z-score; in [4] it was -0.928 z-score.

On to AGGTTTTCCCC, for which the binding signal was 3.11 z-score with RELARELA (p65 homodimer); 1.14 z-score with p50p50 homodimer; 3.16 z-score in the assay with p52p52 homodimer; 2.17 z-score in assay [1]; 2.48 z-score in assay [2]; 2.01 z-score with RELB subunit;p50 subunit. Further, the binding signal with RELB subunit;p52 subunit turned out to be 2.3 z-score; in assay [3] it was 1.8 z-score; in assay [4], 2.63 z-score.

On to GGGTTGGTCCT, for which the binding signal was -0.152 z-score in the assay with RELARELA (p65 homodimer); -1.58 z-score with p50p50 homodimer; -0.471 z-score in the assay with p52p52 homodimer; -0.621 z-score in assay [1]; -0.757 z-score in [2]; -0.889 z-score with RELB subunit;p50 subunit. Moreover, the binding signal with RELB subunit;p52 subunit is -0.766 z-score; in [3], -1.12 z-score; in assay [4] it was -0.527 z-score.

In the case of CAAAAAGTCCC, the binding signal stood at 2.29 z-score in the assay with RELARELA (p65 homodimer); 1.2 z-score with p50p50 homodimer; 2.38 z-score with p52p52 homodimer; 1.75 z-score in assay [1]; 1.58 z-score in assay [2]; 2.23 z-score in the assay with RELB subunit;p50 subunit. In addition, the binding signal was 1.75 z-score in the assay with RELB subunit;p52 subunit, 1.53 z-score in assay [3] and 2.25 z-score in [4].

For GGGGGAACCCC, the binding signal came out at 2.66 z-score in the assay with RELARELA (p65 homodimer); 1.15 z-score with p50p50 homodimer; 3.25 z-score in the assay with p52p52 homodimer; 2.25 z-score in assay [1]; 3.23 z-score in [2]; 2.62 z-score in the assay with RELB subunit;p50 subunit. For the same sequence, the binding signal in the assay with RELB subunit;p52 subunit is 2.86 z-score; in assay [3], 2.58 z-score; in assay [4], 3.54 z-score.

Turning to AAGAGCATCCT, the binding signal in the assay with RELARELA (p65 homodimer) was -0.702 z-score; with p50p50 homodimer, -1.75 z-score; in the assay with p52p52 homodimer, -0.753 z-score; in [1] it was -1.09 z-score; in assay [2], -1.17 z-score; with RELB subunit;p50 subunit it was -1.16 z-score. The binding signal with RELB subunit;p52 subunit was -0.978 z-score; in [3], -1.52 z-score; in assay [4], -1.15 z-score.

As to AGAGTATTCCC, the binding signal turned out to be 1.05 z-score with RELARELA (p65 homodimer); 0.224 z-score with p50p50 homodimer; 0.305 z-score in the assay with p52p52 homodimer; 0.534 z-score in [1]; 0.292 z-score in assay [2]; 0.0188 z-score with RELB subunit;p50 subunit. The binding signal with RELB subunit;p52 subunit was determined as 0.0238 z-score; in assay [3], 0.73 z-score; in [4] it was 0.396 z-score.

In the case of CAAATTACCCT, the binding signal in the assay with RELARELA (p65 homodimer) amounted to 0.402 z-score; with p50p50 homodimer, 1.05 z-score; in the assay with p52p52 homodimer, 0.802 z-score; in [1], 0.662 z-score; in assay [2], 0.929 z-score; with RELB subunit;p50 subunit it was 0.64 z-score. In addition, the binding signal with RELB subunit;p52 subunit was 0.781 z-score; in [3], 0.509 z-score; in assay [4], 0.784 z-score.

With CGAGTGGTCCC, the binding signal is -0.301 z-score with RELARELA (p65 homodimer); -0.0725 z-score in the assay with p50p50 homodimer; -0.0457 z-score in the assay with p52p52 homodimer; -0.513 z-score in assay [1]; -0.369 z-score in assay [2]; 0.0154 z-score in the assay with RELB subunit;p50 subunit. Further, the binding signal in the assay with RELB subunit;p52 subunit was -0.138 z-score; in [3] it was -0.515 z-score; in assay [4], -0.428 z-score.

As for AGAGATCCCCC, the binding signal was -0.101 z-score with RELARELA (p65 homodimer); 1.31 z-score in the assay with p50p50 homodimer; 1.28 z-score with p52p52 homodimer; 2.02 z-score in assay [1]; 1.56 z-score in [2]; 1.82 z-score with RELB subunit;p50 subunit. For the same sequence, the binding signal came to 1.98 z-score in the assay with RELB subunit;p52 subunit, 1.37 z-score in [3] and 1.47 z-score in assay [4].

Consider AAAGTTCTCCT, for which the binding signal with RELARELA (p65 homodimer) is 0.015 z-score; in the assay with p50p50 homodimer, -1.02 z-score; in the assay with p52p52 homodimer, -0.659 z-score; in [1], -0.601 z-score; in assay [2] it was -0.834 z-score; with RELB subunit;p50 subunit it was -0.944 z-score. Also, the binding signal is -0.822 z-score with RELB subunit;p52 subunit, -0.841 z-score in assay [3] and -0.771 z-score in assay [4].

Regarding GAGATTTTCCT, the binding signal with RELARELA (p65 homodimer) was 1.17 z-score; with p50p50 homodimer, -0.538 z-score; in the assay with p52p52 homodimer it was -0.404 z-score; in assay [1], -0.116 z-score; in [2], -0.119 z-score; with RELB subunit;p50 subunit, -0.659 z-score. For the same sequence, the binding signal is -0.507 z-score in the assay with RELB subunit;p52 subunit, 0.14 z-score in assay [3] and 0.077 z-score in [4].
